# Source: PubChem BioAssay (National Center for Advancing Translational Sciences (NCATS))
# Compounds with a hit are over-represented: about 0.36% of the library has one in this group of screens.
# SNCA expr inhib = Primary qHTS assay for inhibitors of alpha-synuclein gene (SNCA) expression; Potency, µM (highest dose often 57.2 µM), most hits filed as inhibitors; actives 0.17% (n = 140,000); AID 1671194, 2021; HEK-293 SNCA-luciferase knock-in, luminescence, 24 h; note: nearly all actives have a fitted effect of over 45% in size
# SNCA viab count = GF-AFC viability counterscreen for inhibitors of alpha-synuclein gene (SNCA) expression; HEK-293-SNCA-luc viability, GF-AFC fluorescence, 24 h; Potency, µM (top dose mostly 57.1 µM), hits mostly cytotoxic; actives 0.12% (n = 150,000); note: nearly all actives have a fitted effect of over 30% in size
#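 HEK-293-SNCA-luc cells (1500/well) plated 24 h, then exposed 24 h to a dilution series; GF-AFC added 30 min at 37C, fluorescence 405/540 nm; normalised to medium-only and DMSO wells, Hill fit.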
# GPT2 inhibitor = Primary qHTS assay for inhibitors of Glutamate pyruvate transaminase 2 (GPT2); Alanine aminotransferase 2 (Homo sapiens), Q8TD30; Recombinant GPT2, coupled pyruvate oxidase/HRP Amplex Red fluorescence; Potency, µM (doses to about 57.7 µM), actives largely listed as inhibitors; actives 0.25% (n = 100,000); AID 1671188, 2021; note: nearly all actives have a fitted effect of over 60% in size
# Target sequence (Q8TD30 whole entry, looked up): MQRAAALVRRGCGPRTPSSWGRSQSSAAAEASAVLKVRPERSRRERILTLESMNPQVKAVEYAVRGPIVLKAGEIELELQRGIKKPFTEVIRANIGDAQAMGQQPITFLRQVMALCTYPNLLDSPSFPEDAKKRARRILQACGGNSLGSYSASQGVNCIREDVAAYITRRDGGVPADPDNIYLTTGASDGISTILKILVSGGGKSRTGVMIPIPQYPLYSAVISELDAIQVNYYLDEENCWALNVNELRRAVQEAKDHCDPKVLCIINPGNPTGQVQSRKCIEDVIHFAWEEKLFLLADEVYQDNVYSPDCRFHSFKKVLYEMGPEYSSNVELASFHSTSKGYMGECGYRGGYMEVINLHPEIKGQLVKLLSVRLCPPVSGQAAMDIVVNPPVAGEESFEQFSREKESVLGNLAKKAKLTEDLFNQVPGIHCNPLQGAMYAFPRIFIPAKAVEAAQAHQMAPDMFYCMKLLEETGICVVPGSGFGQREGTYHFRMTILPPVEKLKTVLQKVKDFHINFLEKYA
#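 GPT2 10ng/uL, a-KG 250uM, L-Ala 2mM, HEPES pH7.5 + 0.0001% Tween; 30 min RT. Then Amplex mix (PO/HRP/ThPP), 30 min RT dark, fluorescence. AOA 50uM used as positive control.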
# A number is an active result; i = inactive; ? = inconclusive; nt = no result shown; ! = not confirmed by another sample; [ ] = another dose, or the depositor's remark. Calls come from the whole dose curve; as a rule, active = well fitted curve in the direction sought with a large enough effect; inconclusive = small, poorly fitted or top-dose-only effect, or another doubt; inactive = no such curve, though single readings can be large; an effect the other way counts as inactive or inconclusive.
SMILES,SNCA expr inhib,SNCA viab count,GPT2 inhibitor
Fc1ccc(-c2nc(-c3c(F)cccc3F)[nH]c2-c2ccncc2)cc1,nt,i,i
OCC1(CC2CC2)CCCN(c2nc(-c3ccccc3)no2)C1 (stereo not given),i,i,i
Cc1nn2c(c1-c1ccccc1C(C)C)N(C(=O)c1cc3ccccc3n1C)CCC2,?,35µM,i
C#CC[C@H](c1nc2cc(Cl)ccc2c(=O)n1Nc1ccccc1)N(CCCN)C(=O)c1cccc(Cl)c1F,nt,?,i
Cc1ccsc1C(=O)N1CCC(c2nc(CCOc3ccc(F)cc3)no2)C1 (stereo not given),i,i,i
CCOC(=O)c1ccc(N2C(=O)c3n[nH]c(-c4ccco4)c3C2c2cccc(OC)c2)cc1 (stereo not given),?,i,nt
O=C(c1ccc2c(c1)OCO2)N1CCCN(c2ccnc3ccnn23)CC1,i,i,i
Cc1cccc(-c2cccc(CN3CCC(NC(=O)c4ccc(Cl)nc4)CC3)c2)c1,i,i,i
Cc1noc(C)c1-c1cc2c(cc(C)n2CCN(C)C)c(-c2ccnn2C)n1,?,i,i
CN1CCN(CCNC(=O)c2ccc(-c3ccc(N4CCCCCC4)nc3)cc2)CC1,i,i,i
CCCCn1c(=O)c(C(=O)N2CCN(C(=O)c3ccc(C(F)(F)F)cc3)CC2)nc2cccnc21,?,i,i
O=C1CC2(CCN(C(=O)C3CCN([S+](=O)([O-])c4cccs4)CC3)CC2)Oc2ccccc2N1,i,i,i
CN(C)CCNC(=O)c1nc2nc(-c3ccccc3)c(-c3ccc(Cl)cc3)cc2n1C,?,?,i
O=C(Nc1ccc(S(=O)(=O)N(Cc2ccccc2)c2ccccc2)cc1)c1ccc(F)cc1,i,i,nt
O=C(Cc1c[nH]c2ccccc12)N1CCC(c2noc(C3CC3)n2)C1 (stereo not given),i,i,i
CCOC(=O)c1ccc(N2C(=O)c3n[nH]c(-c4ccco4)c3C2c2ccc(OCC)cc2)cc1 (stereo not given),20µM,?,nt
COc1cccc(-c2ccc(C(=O)N3CCC(NC(=O)c4ccccc4Cl)CC3)cc2)c1,i,i[12.5 µM],i
O=C(NC1CCCC1)C1CCCN(Cc2cccc(-c3cccs3)c2)C1 (stereo not given),?,i,i
O=C(CSCc1ccc(F)cc1)N1CCc2c([nH]c3ccccc23)C1c1ccc(Cl)cc1 (stereo not given),10µM,i,nt
CCOc1ccccc1CN1CCC2(CCN(C(=O)C(C)(C)C)CC2)Oc2ccccc21,?,i,i
CC1=C(C)C(=O)OC(C(C)C2CCC3C4C5OC5C5(O)CC(OC6OC(CO)C(OC7OC(C)C(O)C(O)C7O)C(O)C6O)CC(O)C5(C)C4CCC23C)C1 (stereo not given),nt,i,i
CN(C)Cc1nnc(C2CC(NC(=O)c3ccc4c(c3)CCO4)C2)n1C (stereo not given),i,i,i
O=C(Cc1ccsc1)N1CC(Oc2ccccc2-c2nc(C3CC3)no2)C1,i,i,i
CCC(CC)C(=O)NC[C@@H]1C=C(C)[C@H](Cc2nc3ccc(OC)cc3[nH]2)C[C@H]1C(C)C,?,40µM,i
CC1=C(CO)C(=O)O[C@@H]([C@@H](C)[C@H]2CC[C@H]3[C@@H]4C[C@H]5O[C@]56[C@@H](O)C=CC(=O)[C@]6(C)[C@@H]4CC[C@]23C)C1,3µM,6.8µM,i
SMILES,SNCA expr inhib,SNCA viab count,GPT2 inhibitor
Cn1ncc2c(C(=O)NCC3CC3)cc(C(C)(C)C)nc21,i,i,i
COc1cccc(CN2CCC(C(=O)Nc3ccccc3-c3cccc(OC)c3)CC2)c1,i,i,i
O=C(O)c1cccc2c1CCN2C(=O)Nc1ccc(F)cc1,0.89µM,i,i
O=C(Nc1ccccc1)c1nc2c(o1)CCN(Cc1ccc(O)cc1)CC2,i,i,i
CCCCOc1c(C(=O)c2c(F)cc(C)cc2F)cnc2n[nH]cc12,?,i,i
Cc1ccc(CSc2nc3ccncc3n2Cc2nc(-c3ccccc3C)oc2C)cc1,10µM,i,nt
COc1ccc(Nc2ccnc(N3CCC(NC(=O)c4cccc(Cl)c4)CC3)n2)cc1,i,i[12.5 µM],?
C[C@@H]1CN(c2nc(-c3ccccc3)no2)CC[C@@]1(O)C1CCC1,14µM,i,i
Cc1nc(Nc2n[nH]c3c2CN(C(=O)N[C@H](CN(C)C)c2ccccc2)C3(C)C)c2sccc2n1,0.0152µM,?,?
COCCN1CCOc2nc(-c3cc4ccccc4o3)ncc2C1=O,8.9µM,i,i
COCCNC(=O)C1CCCCN1Cc1ccc(-c2cccs2)cc1 (stereo not given),i,i,i
Cc1nc(Nc2n[nH]c3c2CN(C(=O)NC(CN(C)C)c2ccccc2)C3(C)C)c2sccc2n1 (stereo not given),nt,7.5µM,i
COC(=O)[C@@H]1Cc2c([nH]c3ccccc23)[C@H]2C[C@@H](NCCN3CCOCC3)C[C@@H](c3ccc(C(F)(F)F)cc3)N21,?,?,i
Cc1cc(=O)n(CC(=O)Nc2cccc(Cl)c2)c(N2CCc3ccccc3C2)n1,?,?,i
C[N+](C)([O-])CCNc1ccc(NCC[N+](C)(C)[O-])c2c1C(=O)c1c(O)ccc(O)c1C2=O,i,i,i
COc1ccccc1-c1nnc2ccc(C(=O)NCCc3ccccc3)cn12,i,i,i
COc1ccccc1N1CCN(S(=O)(=O)c2c(C)sc3ncn(CC(=O)Nc4ccc(C(F)(F)F)cc4)c(=O)c23)CC1,i,i,nt
c1ccc(-c2ccc(N3CC4(CCNCC4)C3)cc2)cc1,?,31.6µM,nt
CC(C)N1C[C@H](O)C[C@H]1c1nnc2n1CCN(C(=O)c1ccsc1)C2,25.1µM,i[12.5 µM],i
Cc1cccc(-c2cccc(CN3CCCC(C(=O)NCCCc4ccccc4)C3)c2)c1 (stereo not given),i,i,i
CC(=O)NO,i,i,i
Fc1ccc(C(c2ccc(F)cc2)N2CCN(CC=Cc3ccccc3)CC2)cc1,i,?,4.3µM
Cc1ccccc1-c1nccn2c(C3CN(C(=O)c4cc5ccccc5[nH]4)C3)ncc12,i,i,i
CCOc1ccc(CCNC(=O)Cn2nc(CC)n3c(cc4ccccc43)c2=O)cc1,i,i,nt
O=c1cc(CN2CCOCC2)occ1OCCCCCSc1ccnc2cc(C(F)(F)F)ccc12,?,29.9µM!,?
SMILES,SNCA expr inhib,SNCA viab count,GPT2 inhibitor
O=C(NC1CCCCC1)c1cn2cc(-c3ccccc3)sc2n1,i,i,i
COC(=O)[C@@H]1Cc2c([nH]c3ccccc23)[C@H]2C[C@@H](NC3CC3)C[C@@H](c3ccc(F)cc3)N21,28µM,?,i
O=[S+]([O-])(NC1CCN(Cc2cccc(-c3cccs3)c2)CC1)c1ccccc1,i,i[12.5 µM],i
CO[C@H]1C=CC=C(C)C(=O)NC2=CC(=O)C(NCCN(C)C)=C(C[C@@H](C)C[C@H](OC)[C@@H](O)[C@@H](C)C=C(C)[C@@H]1OC(N)=O)C2=O,0.0541µM,?,30.6µM
Cc1cccc(-c2cccc(CN3CCC(NC(=O)c4ccc(Cl)cc4)CC3)c2)c1,i,?,i
COc1ccc(-c2nc(C(=O)Nc3cccc(C(C)=O)c3)nn2-c2ccc(Cl)cc2)cc1,i,i,nt
NC(=O)c1cccc(CN2CCCC23Cc2ccccc2N(C(=O)c2ccc(Cl)cc2)C3)c1 (stereo not given),i,i,?
O=C(N1CCCN(c2cc(-c3ccc(Cl)cc3)[nH]n2)CC1)C1(c2ccccc2)CC1,?,i,?
O=c1cc(N2CCOCC2)oc2c(-c3ccc(F)cc3)nccc12,i,i,i
COc1ccc(-c2cc(N3CCCC(NC(=O)c4ccc5[nH]ccc5c4)C3)n[nH]2)cc1 (stereo not given),i,i,?
